# PubChem BioAssay AID624351 (Southern Research Specialized Biocontainment Screening …, 2012)
# About 1,400 (58%) of roughly 2,400 compounds were called active. So high a share suggests a set chosen from earlier hits. The list shows a part of the results. Values without a mark were called inactive.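 How the source made its calls: active means inhibition of 30% or more at any tested dose; inconclusive means primary hits over the limit that were never retested; inactive means the rest.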
# Assay: ADP Hunter readout inhibition without MgcRacGAP – biochemical, coupled enzyme counter-screen, artefact control for MgcRacGAP inhibitor project, dose response (AID 624351);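 further: signal is the ADP detection kit reading of free GDP without any GAP enzyme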;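 on inhibition: 0% = median positive control wells and 100% = median negative control wells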
# Conditions: fluorescence, no MgcRacGAP; series mostly up to 80 µM
SMILES,IC50,inhibition
Cc1c(Cl)cccc1NC(=S)Nc1ccc2[nH]c(=O)[nH]c2c1,inactive,
Cc1ccc(NC(=O)CN(C)C2CCCCC2)cc1Br,inactive,
Cc1cccc(N2C(=O)/C(=C\c3ccc(C(=O)O)cc3)c3ccccc3C2=O)c1,inactive,
O=C(/C=C/c1ccc([N+](=O)[O-])cc1)/C=C/c1ccco1,inactive,
COCCNCC(=O)Nc1nc(C)cs1,inactive,
Cc1nc2ccccc2nc1N/N=C/c1ccc(O)cc1,30.5 µM (active),
COc1ccc(CCNCCN2CCOCC2)cc1,inactive,
Cn1c(=O)c2[nH]c(=S)n(Cc3ccccc3)c2n(C)c1=O,18.4 µM (active),
COc1cc(C=C2C(=O)c3ccccc3C2=O)cc(OC)c1OC,inactive,
COc1ccc(-n2cccc2/C=C/[N+](=O)[O-])cc1,inactive,
Cc1ccc(NC(=O)CN(C)C2CCCCC2)cc1Cl,inactive,
COC(=O)c1ccc(NC(=S)Nc2ccc(O)cc2)cc1,68.1 µM (active),
O=C1NN(c2ccccc2)C(=O)C1=Cc1ccccc1O,inactive,
Nc1ccc(C(=O)N/N=C/c2ccc(N3CCOCC3)s2)cc1,19.5 µM (active),
O=C1C(=Cc2ccco2)CCC1=Cc1ccco1,,-16.6% [at 10 µM]
O=C(CNC(=O)C1COc2ccccc2O1)N/N=C/c1ccc(O)cc1O (centres undefined),66.8 µM (active),
Cc1ccc(C(=O)Oc2csc(=S)n2C(=O)c2ccc(C)cc2)cc1,inactive,
COc1ccc(C(=O)/C=C(\C)Nc2ccc(NC(C)=O)cc2)cc1,inactive,
CC(=O)Nc1cccc2cc(O)ccc12,35.8 µM (active),
Cc1c(Cl)cccc1Nc1n[nH]c(=S)s1,78.7 µM (active),
COc1cc(/C=N/NC(=O)CC2C(=O)NN=C2C)ccc1O (centres undefined),59.1 µM (active),
COc1cc(/C=C/c2ccc3cccc(O)c3n2)ccc1O,81.5 µM (active),

SMILES,IC50,inhibition
Cc1cc(C)c2c(=N)c3ccccc3n(CCCCCCCCn3c4ccccc4c(=N)c4c(C)cc(C)nc43)c2n1,inactive,
COc1cc(/C=C2\SC(N)=NC2=O)cc(Cl)c1O,45.7 µM (active),
C/C(=N\Nc1nc2ccccc2[nH]1)c1ccc(Cl)s1,37.8 µM (active),
Cc1nc(/N=C(\N)NC(=O)N2c3ccccc3Sc3ccccc32)nc2ccccc12,inactive,
COc1cc(/C=N/NC(=O)C2CCN(CC(O)COCc3ccccc3)CC2)ccc1O (centres undefined),34.1 µM (active),
COc1cc(/C=N/N=C2\CC3CCC2(C)C3(C)C)ccc1O (centres undefined),45.7 µM (active),
COc1ccc(/C=N/Nc2ccccn2)cc1O,81.8 µM (active),
O=C(C1CCN(Cc2cc(Cl)ccc2O)CC1)N1CCN(Cc2ccccc2)CC1,inactive,
CC(C)C1=Nc2cccc3cccc(c23)N1,26.5 µM (active),
CCc1nc(Nc2ccc(N3CCN(C(C)=O)CC3)cc2)c2oc3ccccc3c2n1,40.2 µM (active),
COc1cc(OC)cc(C(=O)N2CCN(Cc3ccccc3Br)CC2)c1,inactive,
Brc1csc(C=Nc2ccc3c(c2)OCCOCCOCCOCCO3)c1,70.1 µM (active),
COc1ccccc1N1CCN(/N=C/c2ccc(O)cc2O)CC1,70.9 µM (active),
COc1cc(/C=N/NC(=O)CCN2CCN(C(c3ccccc3)c3ccccc3)CC2)ccc1O,53.4 µM (active),
COC(=O)c1cc(NCc2ccccc2F)ccc1N1CCOCC1,inactive,
Cc1cccc(-n2c(=O)c3ccccc3n3c(=S)[nH]nc23)c1C,34 µM (active),
Brc1ccccc1OCCCCCN1CCOCC1,inactive,
CN1C=CC(=CC=C2C=CC(=O)C=C2)C=C1,23.1 µM (active),
CCOC(=O)c1c(C)[nH]sc1=S,44.3 µM (active),
C#CCOc1ccccc1CNC1CCN(Cc2ccccc2)CC1,inactive,
Cc1ccc(C2CC(=O)N3CN(c4ccc(Br)cc4)CSC3=C2C#N)o1 (centres undefined),inactive,
CC(C)(C)N(Cc1ccc2c(c1)OCO2)C(=O)/C=C\S(=O)c1ccccc1 (centres undefined),inactive,

SMILES,IC50,inhibition
O=C(N/N=C/c1ccc(O)cc1)c1csc2c1CCCC2,40.6 µM (active),
COc1cc(/C=C(\C#N)c2nc3ccccc3[nH]2)cc(OC)c1O,27.1 µM (active),
CCOC(=O)C1CCN(Cc2ccc(-c3ccccc3)cc2)CC1,inactive,
O=C(N/N=C/c1sc2ccccc2c1O)c1cccc2ccccc12,60.6 µM (active),
CCN1CCN(CC(O)COC(c2ccccc2)c2ccccc2C)CC1 (centres undefined),inactive,
COc1cccc(OCC(O)CN2CCN(C)CC2)c1 (centres undefined),inactive,
CCc1ccccc1NC(=S)NCC1CCN(c2ccc(OC)cc2)C1 (centres undefined),65.3 µM (active),
Cc1ccsc1/C=N/Nc1cccc(C(=O)O)c1,72.9 µM (active),
COc1ccc(OC)c2c(C)c(C)[nH]c12,28.7 µM (active),
CN(C)c1ccc(N=C/C=C2\N(C)c3ccccc3C2(C)C)cc1,12.4 µM (active),
COc1ccc(-c2ncc3ccccn23)cc1OC,inactive,
O=C(CNS(=O)(=O)c1ccccc1)N/N=C/c1ccc(O)cc1,61.6 µM (active),
Nc1ccc2nc(Cc3ccccc3)[nH]c2c1,72.6 µM (active),
O=C1C(Nc2ccc(O)cc2)=C/C(=N/S(=O)(=O)c2cccs2)c2ccccc21,50.8 µM (active),
O=C1CSC(=Nc2ccc(O)cc2)N1,42 µM (active),
CCCc1cc(=S)n2c([nH]c3ccccc32)c1C#N,57.3 µM (active),
Oc1ccc(NCc2ccccc2OCc2ccccc2F)cc1,inactive,
CC/C(=N\O)c1ccc(O)c(OC)c1,61.2 µM (active),
CCCCn1c(=S)[nH]c2c(=O)n(C)c(=O)n(C)c21,15.6 µM (active),
CCN(c1ccccc1)S(=O)(=O)c1ccc(OC)c(NC(=O)CNCCc2ccccc2)c1,inactive,
CN(C)CCNc1ccc2ncn3c4ccc(O)cc4c(=O)c1c23,inactive,
COc1ccc(CN2CCN(Cc3cccc(F)c3)CC2)cc1OC,inactive,

SMILES,IC50,inhibition
CCOC(=O)C1CCCN(C2=NC(=O)/C(=C/c3ccc(O)c(OCC)c3)S2)C1 (centres undefined),29.8 µM (active),
CN(C)c1ccc(N=c2sc3ccccc3n2C)cc1,26.7 µM (active),
O=C(/C=C/c1ccc(O)c(O)c1)OC(Cc1ccc(O)c(O)c1)C(=O)O (centres undefined),44.1 µM (active),
CN(C)/N=C/c1ccc(N2CCOCC2)cc1,60.4 µM (active),
Nc1nn2c(-c3ccccc3)cc(=O)[nH]c2c1N=Nc1ccc(O)cc1,70.9 µM (active),
Cc1ccn2c(Nc3ccc4c(c3)OCO4)c(-c3ccc(O)cc3)nc2c1,32.4 µM (active),
Cc1cc(NCCCCCCCNc2cc(C)nc3cc([N+](=O)[O-])ccc23)c2ccc([N+](=O)[O-])cc2n1,inactive,
Cc1ccc(COC(=O)Cc2coc3cc(O)ccc23)cc1,28.9 µM (active),
COCCNCCOCCOc1ccc(Cl)c(C)c1,inactive,
Cc1ccc(S(=O)(=O)c2cc(Nc3ccccc3)ccc2O)cc1,68 µM (active),
CC1(C)OC(=O)C(=NNc2ccc(O)cc2)C(=O)O1,23.5 µM (active),
O=C(Nc1ccccc1)c1cccc(-c2nnc(-c3ccccc3)o2)c1,inactive,
CC[n+]1c(/C=C2\Sc3ccccc3N2C)ccc2cccc(C)c21,inactive,
Cc1ccc(Nc2c(-c3ccco3)nc3ccccn23)cc1,inactive,
CCN(CC)c1ccc(N=Cc2ccccc2[N+](=O)[O-])cc1,27.2 µM (active),
O=C(CC(c1ccccc1)c1ccccc1)Nc1ccc(O)cc1,56.5 µM (active),
Oc1ccc(/C=N/n2c(-c3ccco3)csc2=Nc2cccnc2)c(O)c1,34.3 µM (active),
Cc1ccc(Nc2ccc(N)cc2S(=O)(=O)O)cc1,40.2 µM (active),
Clc1nc(NCc2cccnc2)nc(N2CCOCC2)n1,inactive,
COc1ccc(C(=O)Nc2ccc(N3CCCCCC3)cc2)cc1S(=O)(=O)N1CCOCC1,inactive,
Oc1ccc(/C=N/N=C/c2ccc(O)cc2)cc1,84 µM (active),
CS(=O)(=O)c1ccc2c(c1)sc1nc(=O)c(/C=C3/C=CC(=O)C(O)=C3)c(N)n12,60.1 µM (active),

SMILES,IC50,inhibition
Oc1ccc(N=Cc2cc(Br)c(N3CCOCC3)o2)cc1,64.7 µM (active),
Oc1ccc(/C=N/Nc2ncnc3c2ncn3Cc2ccccc2)cc1O,40.7 µM (active),
COc1cc(/C=C/C(=O)OCc2cn3cc(Cl)ccc3n2)ccc1O,36.2 µM (active),
O=C1C=CC(=Nc2ccc3c(c2)Cc2ccccc2-3)O1,inactive,
Cc1cc(C)c(OCCCCNCc2ccccc2)c(Cl)c1,inactive,
Nc1ccc2c(c1)Nc1ccccc1CC2,37.8 µM (active),
Cc1[nH]c2ccccc2c1-c1csc(NC(=O)CSCCO)n1,inactive,
Oc1ccc(/C=N\Nc2cc(N3CCOCC3)nc(N3CCOCC3)n2)c(O)c1,76.4 µM (active),
CC(C)Nc1ccc(Nc2ccnc3cc4ccccc4cc23)cc1,22.4 µM (active),
CN1CCc2c1nc1ccccc1c2NC(=O)CN1CCCC1,inactive,
CCN(CC)c1ccc(/C=N/NC(=O)OC)c(O)c1,62.6 µM (active),
Nc1ccc2nc(-c3ccc(Cl)cc3)[nH]c2c1,67.3 µM (active),
COc1cc(/C=C2\SC(c3ccc(C)cc3)=NC2=O)cc(OC)c1O,inactive,
CCCCN(C)C(=O)C1CCN(Cc2ccc(OCc3ccccc3)cc2)CC1,inactive,
COc1cc(/C=C/C(=O)OCC(=O)NC(=O)NC(C)(C)C)ccc1O,62.6 µM (active),
O=C1CCCC/C1=C\Nc1ccc(O)cc1,13.3 µM (active),
COc1ccc(N=C2NC(=O)/C(=C/c3ccc(O)c(OC)c3)S2)cc1,24.1 µM (active),
N#CC1=C(Nc2ccccc2Cl)SC(c2ccccc2O)NC1=O (centres undefined),inactive,
Fc1ccc(CNc2ccc(N3CCN(Cc4ccccc4)CC3)cc2)cc1,12.3 µM (active),
CC(=O)NN1C(=O)/C(=C\c2ccc(Br)o2)SC1=S,inactive,
CCn1c(=O)c2c3c(sc2n2c(=S)[nH]nc12)CCC3,25 µM (active),
